ATXN viability = reduces viability in counter-screen for ATXN expression inhibitors | S2 cells (HEK-293 line with an ATXN2-luciferase reporter) viability, CellTiter-Fluor protease fluorescence, 24 h | Potency, µM (series often up to 56.7 µM), usual class: cytotoxic | 400,000 tested, 0.49% active; also: nearly all actives have a fitted effect of over 40% in size
IL-1B inflam inh = blocks inflammasome-driven IL-1 beta release; THP-1 LPS/ATP IL-1B secretion, AlphaLISA, 16 h; stronger effect = lower value; activity change, % at 57.5 µM; 360,000 tested, 4.7% active; in the data active = activity change below about -50%; inconclusive = mostly about -30% to -49%
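THP-1 cells pretreated 1 hr with compounds (up to 57.5 uM final), then stimulated with LPS (250 ng/mL final) plus ATP (1.25 mM final); secreted IL-1B measured by AlphaLISA after 16 hr, decreased signal indicating inhibition.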
SW480 rerep = induces DNA re-replication in SW480 colon adenocarcinoma cells; SW480 DNA re-replication, Hoechst DNA content imaging, 48 h; 340,000 tested, 1.8% active; Potency, µM (doses to about 46.1 µM), hits mostly activators; also: nearly all actives have a fitted effect of over 55% in size
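DNA re-replication was detected as more nuclei of elevated Hoechst intensity after 48 hr exposure to compound (23 nL pinned per well of 250 cells).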
MCF10A rereplic = induces DNA re-replication in MCF 10a normal breast cells; Potency, µM (doses to about 46.1 µM), hits mostly activators; MCF 10A DNA re-replication, Hoechst nuclear intensity, 48 h; AID 624296; 350,000 tested, 2.9% active; also: nearly all actives have a fitted effect of over 50% in size
ATXN2 expr inh = inhibitors of ATXN2 expression; HEK-293 ATXN2-luciferase reporter, luminescence, 24 h; Potency, µM (highest dose often 57 µM), most hits filed as inhibitors; 360,000 tested, 0.72% active; also: nearly all actives have a fitted effect of over 55% in size
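qHTS (up to 57 uM final) was run with 24 h compound exposure of reporter cells at 37 °C. Each well was multiplexed: SteadyGlo luminescence measured ATXN2-luciferase expression after a fluorogenic Gly-Phe-AFC viability readout (25 uM final).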
PINK1 modulator = modulators of PINK1 expression. PINK1 immunofluorescence, high-content cytometry, 24 h. Potency, µM (doses to about 76.6 µM), actives largely listed as activators. 410,000 tested, 0.2% active; active = well fitted activation curve with a large enough effect; inconclusive = small, poorly fitted or top-dose-only effect; cell line not stated here; also: nearly all actives have a fitted effect of over 65% in size
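Fluorescence from anti-PINK1 antibody, together with nuclear and cell stains, was scanned on a laser-scanning cytometer. Before staining, stable-line cells were incubated 24 hours with compounds at 5 concentrations; primary antibody 12 h at 10 degrees C.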
Hits are given with their value. Sampled rows, rich in hits. Any-hit rate of the full collection: about 7.1%. Unless noted, calls follow the shape of the dose curve; as a rule, active = well fitted curve in the direction sought with a large enough effect; inconclusive = small, poorly fitted or top-dose-only effect, or another doubt; inactive = no such curve, though single readings can be large; an effect the other way counts as inactive or inconclusive.

What do the screens show for `Cc1ccc(-c2cc3nc(-c4ccccc4)cc(NCCCO)n3n2)cc1`?
ATXN viability: inactive; IL-1B inflam inh: inactive; PINK1 modulator: inactive

How did c1ccc(SC23CCCCN(CCC2)[C@]32CO2)cc1 (some centres undefined) do in these assays?
ATXN viability: inactive; IL-1B inflam inh: inactive; ATXN2 expr inh: inactive; PINK1 modulator: inactive

How did O=C(O)COCC(=O)N1CCN(c2cc(C(F)(F)F)nc3ccccc23)CC1 do in these assays?
ATXN viability: inactive; IL-1B inflam inh: inactive; SW480 rerep: inactive; MCF10A rereplic: inactive; ATXN2 expr inh: inactive; PINK1 modulator: inactive

How did CC(=O)c1ccc(Oc2ncnc(N)c2[N+](=O)[O-])cc1 do in these assays?
ATXN viability: inactive; IL-1B inflam inh: inactive; SW480 rerep: inactive; MCF10A rereplic: 4.11µM; ATXN2 expr inh: inactive; PINK1 modulator: inactive

How did Cc1ccc(-c2csc(=Nc3cccnc3)n2CCCn2ccnc2)cc1C do in these assays?
ATXN viability: inconclusive; IL-1B inflam inh: inconclusive; SW480 rerep: inactive; MCF10A rereplic: inconclusive; ATXN2 expr inh: inactive; PINK1 modulator: inactive

Results for CCOC(=O)Cn1cc(/C=C(/C#N)C(=O)NC(C)C)c2ccccc21 ?
ATXN viability: inactive; IL-1B inflam inh: inactive; SW480 rerep: inactive; MCF10A rereplic: inactive; ATXN2 expr inh: inactive; PINK1 modulator: inactive

Results for CC(NCCC(Cc1ccccc1)c1ccco1)c1ccccc1 (centres undefined) ?
ATXN viability: inactive; IL-1B inflam inh: -59.2; SW480 rerep: inactive; MCF10A rereplic: inactive; ATXN2 expr inh: inactive; PINK1 modulator: inactive

Results for Cc1cc(Nc2cccc(Cl)c2C)n2nc(Cc3ccccc3)nc2n1 ?
ATXN viability: inactive; ATXN2 expr inh: inactive; PINK1 modulator: inactive

How did Clc1ccc(C(c2nnnn2C2CCCC2)N2CCSCC2)cc1 (centres undefined) do in these assays?
ATXN viability: inactive; IL-1B inflam inh: -62; SW480 rerep: inactive; MCF10A rereplic: 21µM; ATXN2 expr inh: inactive; PINK1 modulator: inactive

What do the screens show for `CC1=CC2C(C(O)CC3(C)C2CC(C)C32OCOC23COCO3)C2(C)C/C(=C\O)C(=O)C=C12` (centres undefined)?
IL-1B inflam inh: -103.5; SW480 rerep: 14.6µM; MCF10A rereplic: 4.61µM; ATXN2 expr inh: inconclusive; PINK1 modulator: inactive

How did O=C(CN1CCC(Cc2ccccc2)CC1)NCCc1ccc(F)cc1 do in these assays?
ATXN viability: inactive; IL-1B inflam inh: -68.8; SW480 rerep: inconclusive; MCF10A rereplic: inconclusive; ATXN2 expr inh: inactive; PINK1 modulator: inactive

How did COC(=O)c1cc(NC(=O)c2ccc(-c3ccccc3)cc2)ccc1Cl do in these assays?
ATXN viability: inactive; IL-1B inflam inh: inactive; SW480 rerep: inactive; MCF10A rereplic: inactive; ATXN2 expr inh: inactive; PINK1 modulator: inactive

Results for CCOC(=O)c1cnc2ccc(OCC)cc2c1Nc1ccc(OCc2ccccc2Cl)cc1 ?
ATXN viability: inactive; ATXN2 expr inh: inactive; PINK1 modulator: inactive

Results for Cc1sc2ncnc(N3CCN(Cc4ccccc4)CC3)c2c1-c1ccccc1 ?
ATXN viability: inactive; IL-1B inflam inh: -56; SW480 rerep: inactive; MCF10A rereplic: 16µM; ATXN2 expr inh: inactive; PINK1 modulator: inactive

Results for Cc1c(Cl)cccc1NC(=O)Nc1ccc2snnc2c1 ?
ATXN viability: inactive; ATXN2 expr inh: inconclusive; PINK1 modulator: inconclusive

Results for CC(C)N1CCc2c(sc(NC(=O)c3ccc(C(=O)c4ccccc4)cc3)c2C(N)=O)C1 ?
ATXN viability: inconclusive; IL-1B inflam inh: -98.1; SW480 rerep: inconclusive; MCF10A rereplic: 16.4µM; ATXN2 expr inh: inconclusive; PINK1 modulator: inactive

What do the screens show for `CCc1nn(CC(=O)N2CCCCC2)c(=O)c2cc3sccc3n12`?
PINK1 modulator: inactive

How did Cc1ccc2nc(C)cc(C(=O)OCC(=O)c3ccc(Cl)c([N+](=O)[O-])c3)c2c1 do in these assays?
ATXN viability: inactive; IL-1B inflam inh: -68.5; SW480 rerep: inactive; MCF10A rereplic: inconclusive; ATXN2 expr inh: inactive; PINK1 modulator: inactive

What do the screens show for `CCOC(=O)c1ccc(NC(=O)C2=C(C)Nc3nc(SCc4ccc(Cl)cc4)nn3C2c2ccc(OC)cc2)cc1` (centres undefined)?
ATXN viability: inactive; ATXN2 expr inh: inactive; PINK1 modulator: inactive

Results for CC1CCN(C(=O)c2cc(-c3cccc(Cl)c3)on2)CC1 ?
ATXN viability: inactive; ATXN2 expr inh: inactive; PINK1 modulator: inactive

Results for CS(=O)(=O)n1nc(OC(=O)c2cccc3ccccc23)cc1N ?
ATXN viability: inactive; IL-1B inflam inh: -56.6; SW480 rerep: inactive; MCF10A rereplic: inactive; ATXN2 expr inh: inactive; PINK1 modulator: inactive

What do the screens show for `COc1ccc(NC(=O)CCc2c(C)nc3c(c2C)c(=O)n(C)c(=O)n3C)cc1OC`?
ATXN viability: inactive; ATXN2 expr inh: inactive; PINK1 modulator: inactive

Results for COc1ccc(OC)c(NC(=O)Cn2ccn(-c3ccc(OC)c(OC)c3)c(=O)c2=O)c1 ?
PINK1 modulator: inactive

How did CN1c2ccccc2C(C)(C)C12C=Nc1c(cc(N3CCOCC3)c3ccccc13)O2 (centres undefined) do in these assays?
IL-1B inflam inh: inactive; SW480 rerep: 21µM; MCF10A rereplic: 7.3µM; ATXN2 expr inh: inactive; PINK1 modulator: inactive

What do the screens show for `COc1ccc(Cl)cc1NC(=O)Nc1ccc(C(=O)N2CCOCC2)cc1`?
ATXN viability: inactive; IL-1B inflam inh: -63.0; SW480 rerep: inactive; MCF10A rereplic: inactive; ATXN2 expr inh: inactive; PINK1 modulator: inactive

How did CCS(=O)(=O)N1CCc2cc(C(=O)N3CCN(c4ccc(OC)cc4)CC3)ccc21 do in these assays?
ATXN viability: inactive; ATXN2 expr inh: inactive; PINK1 modulator: inactive

Results for CSc1sc(C(=O)NCC2CC2)cc1S(=O)(=O)C(C)C ?
ATXN viability: inactive; IL-1B inflam inh: inactive; SW480 rerep: inconclusive; MCF10A rereplic: inactive; ATXN2 expr inh: inactive; PINK1 modulator: inactive

How did COc1ccc(-c2c3c(cc(C)[n+]2[O-])oc2ccc(OC)cc23)cc1 do in these assays?
ATXN viability: inconclusive; IL-1B inflam inh: inconclusive; SW480 rerep: inactive; MCF10A rereplic: 16.4µM; ATXN2 expr inh: inactive; PINK1 modulator: inactive

How did O=C(Nc1cccc(F)c1)Nc1ccc2c(c1)OCO2 do in these assays?
ATXN viability: inactive; IL-1B inflam inh: -67; SW480 rerep: inconclusive; MCF10A rereplic: inactive; ATXN2 expr inh: inactive; PINK1 modulator: inactive

Results for CC(C)Sc1ncc(Cl)c(C(=O)Nc2ccc(S(=O)(=O)N3CCCCC3)cc2)n1 ?
ATXN viability: inactive; ATXN2 expr inh: inactive; PINK1 modulator: inactive

What do the screens show for `COc1ccccc1C1NC(c2ccc3c(c2)OCO3)=CC(c2cc(Br)ccc2O)N1` (centres undefined)?
PINK1 modulator: inactive

Source: PubChem BioAssay (National Center for Advancing Translational Sciences (NCATS))
